For nine compounds, activation and Potency results are on record in PubChem BioAssay (NCATS).

Inconclusive results are not listed. A number with no mark means an inactive call. Calls of active or inactive are those of the source. Calls follow the shape of the dose curve; as a rule, active = well fitted curve in the direction sought with a large enough effect; inconclusive = small, poorly fitted or top-dose-only effect, or another doubt; inactive = no such curve, though single readings can be large; an effect the other way counts as inactive or inconclusive.

The target in assay [1] is Cellular tumor antigen p53 (Homo sapiens) (UniProt P04637). Briefly: Primary qHTS for small molecule compounds that upregulate eGFP-tagged delta133p53alpha (in N-terminal) cells. (AID 2060322). Also: nearly all actives have a fitted effect of over 75% in size. Also: potency is read from the fitted curve at half-maximal effect.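 As to activation: cells pre-induced with doxycycline then dosed without doxycycline; series mostly up to about 56 µM; 0% = DMSO vehicle and 100% = reference activator.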 To be noted: NCI-H358 eGFP-delta133p53alpha fluorescence, 24 h; activation: hits give high values. A digest of the protocol: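 NCI-H358 cells pre-induced 24 h with 10 ng/ml doxycycline for eGFP-delta133p53alpha, plated dox-free and exposed 24 h at 37C to titrated compounds. Fixed, Hoechst-stained; gated GFP peak intensity by laser scanning cytometry, normalized to DMSO (0%) and 57.5 uM 5-azacytidine (100%).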
Cellular tumor antigen p53 (Homo sapiens), sequence (P04637 whole entry, looked up): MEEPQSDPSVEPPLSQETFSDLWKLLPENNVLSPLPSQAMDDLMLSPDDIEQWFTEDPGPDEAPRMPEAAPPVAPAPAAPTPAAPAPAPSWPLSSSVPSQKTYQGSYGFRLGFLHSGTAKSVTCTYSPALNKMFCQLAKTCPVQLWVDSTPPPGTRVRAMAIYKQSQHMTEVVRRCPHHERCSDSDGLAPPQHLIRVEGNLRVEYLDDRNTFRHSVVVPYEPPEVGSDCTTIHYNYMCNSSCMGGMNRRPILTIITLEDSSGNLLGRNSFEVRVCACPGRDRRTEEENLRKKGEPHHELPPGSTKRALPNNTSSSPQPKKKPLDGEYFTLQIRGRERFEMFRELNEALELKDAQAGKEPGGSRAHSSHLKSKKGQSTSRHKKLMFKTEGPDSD

Assay [2] concerns the target Aldehyde dehydrogenase, mitochondrial (Homo sapiens) (UniProt P05091). Briefly: qHTS for Inhibitors of the Aldehyde Dehydrogenase Family (ALDH2) Primary screen (AID 2061308).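 Also: plate controls were vehicle for no effect and reference inhibitor for full effect; nearly all actives have a fitted effect of over 55% in size.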
The target of assay [3] is Retinaldehyde dehydrogenase 3 (Homo sapiens) (UniProt P47895). As to the kind of experiment: qHTS for Inhibitors of the Aldehyde Dehydrogenase Family (ALDH1A3) Primary screen (AID 2061315).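 Also: plate controls were DMSO vehicle for no effect and reference inhibitor for full effect.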

As for `O=C(O[C@H]1[C@@H]2C=CO[C@@H](O[C@@H]3O[C@H](CO)[C@@H](O)[C@H](O)[C@H]3O)[C@@H]2[C@@]2(CO)O[C@@H]12)c1ccccc1`, the activation in assay [1] is 10.7%. Also, the Potency entry in assay [2] and in assay [3] was “inactive” in each case.

With `O=C(OC1C[C@H]2CC[C@@H](C1)[N+]21CCCC1)C(O)(c1ccccc1)c1ccccc1` (some centres not stated), the activation in assay [1] was 5.18%. The Potency result in assay [2] and in assay [3] was “inactive” throughout.

In the case of `COc1cc(/C=C/C(=O)OC2CC(OC(C)=O)C(OC(C)=O)C3C2CCC2C(=O)OC(c4ccoc4)CC23C)ccc1O[C@@H]1O[C@H](CO)[C@@H](O)[C@H](O)[C@H]1O` (some centres not stated), the activation in assay [1] was -16%. The Potency entry in assay [2] and in assay [3] was “inactive” each time.

Turning to `CC1=C[C@H](O)[C@H]2C(C)(C)CCC[C@]2(C)[C@@]1(O)CO`, the activation in assay [1] is -2.68%. For the same compound, the Potency result in assay [2] and in assay [3] was “inactive” each time.

As to `O=C1COC2(CCN(S(=O)(=O)c3ccc(-c4ccc5cccnc5c4)cc3)CC2)CN1C1CC1`, the activation in assay [1] was -15.7%. The Potency result in assay [2] and in assay [3] was “inactive” throughout.

For the compound `C=C(C(=O)O)C1CCC2(C)CCC(O)C(=C)C2C1` (configuration not stated), the activation in assay [1] is 9.82%. Further, the Potency result in assay [2] and in assay [3] was “inactive” each time.

In the case of `C=C1C(=O)O[C@H]2C3=C(C)CCC[C@]3(C)C(=O)C[C@@H]12`, the Potency in assay [1] was 15.1 µM (active). Moreover, the Potency result in assay [2] and in assay [3] was “inactive” each time.

Consider `Cc1ccc2c(c1)c1c(n2CCc2ccc(C)nc2)CCN(C)C1`, for which the activation in assay [1] is 14.3%. Moreover, the Potency entry in assay [2] and in assay [3] was “inactive” in each case.

For the compound `CC(=O)O[C@@H]1C[C@@H](OC(C)=O)C(C)(C)/C=C/[C@H](C)[C@H](OC(C)=O)[C@@]2(O)C[C@H](C)[C@H](OC(=O)c3ccccc3)[C@@H]2/C=C/1C`, the activation in assay [1] is -3.82%. Further, the Potency result in assay [2] and in assay [3] was “inactive” in each case.
